Source: PubChem BioAssay
RORg inh – blocks mouse ROR gamma transcriptional activity; Potency, µM (series often up to 53.6 µM), for the others: at the highest dose activity change, negative = inhibition, hits mostly inhibitors; 310,000 compounds, 5.4% hits; P51450; AID 2551; Drosophila S2 Gal4-RORgamma UAS-luciferase reporter, 20 h; further: on the % scale 0 is the no-effect control and ±100 the full control effect; nearly all actives have a fitted effect of over 60% in size
Target sequence (P51450 whole entry, looked up, the tested form may be a part): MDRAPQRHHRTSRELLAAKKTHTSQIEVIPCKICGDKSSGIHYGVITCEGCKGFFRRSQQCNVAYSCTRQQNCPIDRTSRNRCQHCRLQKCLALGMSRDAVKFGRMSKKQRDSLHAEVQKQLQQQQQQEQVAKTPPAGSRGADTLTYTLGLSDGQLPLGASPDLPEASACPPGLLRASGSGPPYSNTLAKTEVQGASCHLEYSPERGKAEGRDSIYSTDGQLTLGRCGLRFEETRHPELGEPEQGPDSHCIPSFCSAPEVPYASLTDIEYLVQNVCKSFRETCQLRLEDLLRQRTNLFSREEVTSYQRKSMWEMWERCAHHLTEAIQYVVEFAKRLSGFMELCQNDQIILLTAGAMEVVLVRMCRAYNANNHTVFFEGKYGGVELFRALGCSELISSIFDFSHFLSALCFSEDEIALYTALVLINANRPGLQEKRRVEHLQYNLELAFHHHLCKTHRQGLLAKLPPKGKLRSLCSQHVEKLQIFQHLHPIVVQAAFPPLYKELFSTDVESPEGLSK
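Compounds are pin-transferred onto Drosophila Schneider cells expressing a copper-inducible Gal4–ROR gamma transactivation domain fusion. After 1 hr, copper sulfate is added to 700 uM final; luciferase is read 20 hr later.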
SW480 rereplic – induces DNA re-replication in SW480 colon adenocarcinoma cells; SW480 DNA re-replication, Hoechst DNA content imaging, 48 h; Potency, µM (doses to about 46.1 µM), for the others: at the top dose re-replication activation, most hits filed as activators; 340,000 compounds, 1.8% hits; AID 624297; further: % of control where 0% means no effect; nearly all actives have a fitted effect of over 55% in size
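Image-based DNA-content assay: after two days of treatment, nuclei were labelled with the DNA dye Hoechst and imaged, and hits were compounds raising the count of nuclei showing high fluorescence intensity.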
VP16 counter – counter-screen for ROR gamma inhibitors: Gal4-VP16 reporter | Drosophila S2 Gal4-VP16 UAS-luciferase, luminescence, 20 h | Potency, µM (titrated, usually from 53.6 µM), for the others: at the top dose activity, negative = inhibition, actives largely listed as inhibitors | 310,000 compounds, 3.5% hits | AID 2546;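 further: Gal4-VP16 expression switched on by copper sulfate through the metallothionein promoter; on the % scale 0 is the no-effect control and ±100 the full control effect; nearly all actives have a fitted effect of over 50% in size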
KB-V1 MDR tox – kills drug-selected multidrug resistant KB-V1 cells; 400,000 compounds, 3.4% hits; Potency, µM (doses to about 46.1 µM), most hits filed as cytotoxic; KB-V1 MDR cells viability, CellTiter-Glo, 72 h; further: on the % scale 0 is the no-effect control and ±100 the full control effect; nearly all actives have a fitted effect of over 60% in size
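Drug-selected KB-V1 cells, grown in DMEM lacking phenol red with 10% FBS, receive compound titrations; after three days at 37 degrees C, surviving cell ATP is quantified by CellTiter-Glo luminescence and responses normalized and curve-fitted.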
KB-3-1 tox – kills parental KB-3-1 adenocarcinoma cells. KB-3-1 viability, CellTiter-Glo ATP luminescence, 72 h. Potency, µM (highest dose often 46.1 µM), hits mostly cytotoxic. 400,000 compounds, 1.4% hits. AID 1347075; further: on the % scale 0 is the no-effect control and ±100 the full control effect; nearly all actives have a fitted effect of over 60% in size
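Multi-concentration cytotoxicity screen in KB-3-1 cells grown in DMEM lacking phenol red with 10% FBS. After 72 h at 37 °C with compound, ATP-dependent luminescence was recorded.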
MCF10A rereplic – induces DNA re-replication in MCF 10a normal breast cells. Potency, µM (titrated, usually from 46.1 µM), for the others: at the highest dose activity, positive = re-replication, hits mostly activators. AID 624296. 350,000 compounds, 2.9% hits. MCF 10A DNA re-replication, Hoechst nuclear intensity, 48 h; further: % of control where 0% means no effect; nearly all actives have a fitted effect of over 50% in size
An asterisk follows results filed as active; i = inactive; u = inconclusive; x = no result shown; [ ] = another dose, or the depositor's remark. Shown are actives, neighbours in structure and some others; about 10% of the full set was active somewhere. The call rests on the fitted dose curve; in most records, active means well fitted curve in the direction sought with a large enough effect; inconclusive means small, poorly fitted or top-dose-only effect, or another doubt; inactive means no such curve, though single readings can be large; an effect the other way counts as inactive or inconclusive. Potency means the concentration at half of the fitted maximal effect.

SMILES | RORg inh | SW480 rereplic | VP16 counter | KB-V1 MDR tox | KB-3-1 tox | MCF10A rereplic
Cc1ccc(S(=O)(=O)c2cn(Cc3ccccc3Cl)c3ccc(F)cc3c2=O)cc1 | x | x | x | i | i | x
O=C(Nc1nc(-c2ccccn2)cs1)c1ccc(Cl)s1 | 20% | 12% | 4% | u | u | 0%
COC(=O)c1ccc(NC(=O)c2nc(SCc3ccccc3F)ncc2Cl)cc1 | x | x | x | i | i | x
C=C1NN(C(C)C(=O)O)C(=O)N1c1ccc(OCc2ccccc2)cc1 (stereo unspecified) | x | x | x | i | i | x
Cc1cnc(NC(=O)c2sc3ccccc3c2Cl)s1 | 2µM* | -3% | 5µM* | u | i | 21%
COc1ccc2c(c1)O[C@@H](c1ccc3c(c1)OCO3)[C@H](OC(=O)Nc1ccc(OC(F)F)cc1)C2=O | 19% | x | 0% | x | x | x
Cc1ccc(C(=O)O)cc1NC1(c2ccccc2)C(=O)c2ccccc2C1=O | x | x | x | i | i | x
Cc1ccc(C(C)C)c(OCC(=O)NN=C(CCl)CCl)c1 | 28% | x | 3% | x | x | x
COc1cc(Cl)c(C)cc1NC(=O)Cn1cnc2sc(C)c(S(=O)(=O)N3CCCCC3)c2c1=O | x | x | x | i | i | x
O=C(CCN1C(=O)/C(=C\c2ccccc2F)SC1=S)N1CCCCC1 | u | u | -7% | u | 10µM* | u
CCN(CC(=O)Nc1cccc(OC)c1)c1ncnc2sc(C)c(C)c12 | 29% | -140% | u | 2.3µM* | u | -57%
COc1ccc(/C=N/NC(=O)Nc2cccc3nsnc23)c(OC)c1 | -43% | u | -13% | i | i | u
Cc1ccn2cc(-c3cccc([N+](=O)[O-])c3)nc2c1 | 10µM* | -11% | u | i | i | -1%
CCN(C(=O)c1ccco1)c1nc(CC(=O)Nc2ccc(Cl)cc2)cs1 | u | 12µM* | -6% | 16µM* | i | 12µM*
COc1ccccc1/C=C/C=N/NC(=O)c1ccccn1 | u | -2% | u | i | i | -1%
CCCC12CN3CC(CCC)(CN(C1)C3c1ccc(OCc3ccccc3)cc1)C2=O (stereo unspecified) | x | x | x | i | i | x
CCCn1nnnc1NC(=O)COc1ccc(CC)cc1 | 10µM* | 3% | 11µM* | i | i | 1%
CCN1CCN(c2nc(-c3ccccn3)nc3ccccc23)CC1 | 2% | u | -7% | 5.2µM* | i | 6%
Cc1noc2ncnc(Sc3ccc(Br)cc3)c12 | 4µM* | 14% | 11µM* | i | u | 13µM*
CCOC(=O)c1c(N)n(CC(C)NC(=O)C2CC2)c2nc3ccccc3nc12 (stereo unspecified) | -15% | x | -2% | x | x | x
C=CCn1c(-c2csc3c2CCC(C)C3)n[nH]c1=S (stereo unspecified) | 1.4µM* | -2% | 2.5µM* | i | i | u
O=C(COC(=O)c1ccccc1N1C(=O)C2C3CCC(C3)C2C1=O)c1ccccc1 (stereo unspecified) | 13% | -15% | 5% | i | i | 2%
COc1cccc(/C=N/NC(=O)CC(C)O)c1OC/C=C/c1ccccc1 (stereo unspecified) | 11µM* | u | 16µM* | u | i | -2%
Cc1ccc(C(=O)NC(=S)NNC(=O)COc2ccc([N+](=O)[O-])cc2)cc1 | 11µM* | -6% | 11µM* | i | u | 1%
COc1cc(CN(C(=S)NCC(=O)NC2CCCC2)C2CCCC2)cc(OC)c1OC | 3% | u | 4% | 13µM* | i | -6%
SMILES | RORg inh | SW480 rereplic | VP16 counter | KB-V1 MDR tox | KB-3-1 tox | MCF10A rereplic
Cn1c(-c2sc3ccccc3c2Cl)n[nH]c1=S | u | -3% | u | 16µM* | 21µM* | 0%
CC1CCCCN1S(=O)(=O)c1ccc(C(=O)Nc2nnc(C3CC3)o2)cc1 (stereo unspecified) | 0.13µM* | u | 0.32µM* | u | u | 16%
O=C(NCc1ccccc1)c1ccc(CNS(=O)(=O)c2ccc(Br)cc2)cc1 | x | x | x | i | i | x
CCOc1ccc(C(=O)N(CN2CCCC2=O)c2ccc(C)cc2)cc1 | u | -2% | -8% | 4.6µM* | i | 1%
COc1ccc(Oc2cccc(Cl)c2CNC(=O)c2ccccc2C(=O)O)cc1 | 22% | -5% | -4% | i | i | -8%
COc1ccc(C(=O)C2CCCN(C(=O)c3ccnn3C)C2)cc1OC (stereo unspecified) | -15% | 2% | 13% | i | i | 0%
CN(Cc1ccc2nsnc2c1)C(=O)C1CCC(=O)N(CCc2ccccc2)C1 (stereo unspecified) | x | x | x | u | i | x
Cc1ccc(NC(=O)N2CCC(CN3CCC(C)CC3)CC2)cc1F | x | x | x | i | i | x
C=C(C)c1cccc(C(C)(C)NC(=O)N2CCC(C)CC2)c1 | 6% | -5% | 4% | 18µM* | i | -4%
O=S1(=O)CC(N2CCN(CCO)CC2)CN1Cc1cn(Cc2cccc(C(F)(F)F)c2)nn1 (stereo unspecified) | x | x | x | i | i | x
O=C(c1cc2ccccc2o1)N1CCOCC1 | x | -9% | x | i | i | 7%
NC(=O)C1CCN(c2ncc(-c3cccc(N4CCCC4)c3)s2)CC1 | x | x | x | u | i | x
CC(=O)Nc1cccc(-c2csc(C(C)(NC(C)=O)c3ccccc3)n2)c1 (stereo unspecified) | x | x | x | i | i | x
COc1ccccc1N1CCN(c2nc(C)nc3c2oc2ccccc23)CC1 | u | u | 4% | 1.1µM* | 1.4µM* | u
CCn1c(NCc2ccccn2)nc2c1c(=O)n(C)c(=O)n2C | 0% | -4% | -15% | i | i | -2%
COc1ccc(C2c3c(-c4ccccc4O)n[nH]c3C(=O)N2CCc2ccc(OC)c(OC)c2)cc1 (stereo unspecified) | u | -3% | u | u | i | u
CC1CCCCN1S(=O)(=O)c1cc2c3c(c1)CC(=O)N3CCC2 (stereo unspecified) | x | x | x | i | i | x
C#C[C@]1(O)CC[C@H]2[C@@H]3CCc4cc(O)ccc4[C@H]3CC[C@@]21C | -11% | u | -16% | 16µM* | u | 18µM*
